Only a selection was taken, and hits are over-represented in it overall.
KDM5B inh = KDM5B demethylase inhibition. Q9UGL1. KDM5B demethylase, FDH-coupled NADH fluorescence (FDH is formaldehyde dehydrogenase). Potency, µM (series often up to 57.7 µM), hits mostly inhibitors. hit rate 2.6% among 220,000. AID 1347165; active = well fitted inhibition curve with a large enough effect; also: nearly all actives have a fitted effect of over 70% in size
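Here, H3K4me3 peptide (12.5 µM in substrate mix) is demethylated by KDM5BΔAP, 200 nM final, after 10 min compound exposure. Formaldehyde product is coupled through FDH (0.25 U/mL in mix) to NADH fluorescence; 30-min ΔRFU feeds dose-response curves.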
Hits are given with their value; – = inactive.

SMILES	KDM5B inh
O=C(CC1C(=O)NCCN1Cc1ccc(-c2ccccc2)cc1)NCc1ccco1 (configuration not stated)	25µM
CC(=O)Nc1ccc(CN2CCC3(CC2)CC(=O)c2ccc(Cl)cc2O3)cc1	–
COc1ccc(C(=O)N2CCN(c3nnc4ccccn34)CC2)cc1OC	25µM
COc1ccc(S(=O)(=O)N(CC(=O)NC(C(C)C)C(C)C)c2ccc(F)cc2)cc1OC	–
Cc1ccc(-c2cn3c(n2)CO[C@@H](CNC(C)C)C3)cc1	–
Cc1cn2nc(C(=O)NCCCc3ccccc3)cc2c(=O)[nH]1	–
Cc1cc(OCc2coc(-c3ccccc3)n2)ccc1Cl	–
COc1ccc(CCC(=O)NCc2nnc3c(-c4nc(C5CC5)no4)cccn23)cc1	–
CCOC(=O)C1(Cc2ccc(Cl)cc2)CCN(C(=O)c2cc(C)oc2C)CC1	32µM
COc1ccc(NC(=O)Cn2nc(-c3cc(C)ccc3C)c3c(c2=O)CCCC3)cc1	–
O=C(N[C@H]1CCN2C(=O)c3cc(-c4ccccc4F)ccc3NC(=O)[C@H]12)c1cccs1	–
O=C(NCc1ccc(F)cc1)c1cc(C2CC2)nc2onc(C3CCCNC3)c12 (configuration not stated)	–
O=C(C1CCC1)N(CCc1ccccc1)Cc1ccncc1	–
Cc1ccc(F)c(NC(=O)[C@@H]2COCC(=O)N2Cc2ccc(F)cc2)c1	39.8µM
CCc1nc2c(c(-c3ccc(Cl)cc3)n1)CCN(CC1CC1)CC2	28.2µM
CCOc1ccc2c(=O)c(Oc3cc(C)ccc3C)coc2c1	–
O=C(COC(=O)c1cc2ccccc2[nH]1)c1ccc2ccccc2c1	–
CCCCCCOc1ccc(OC(=O)c2cncc(Br)c2)cc1	–
COc1cc(-c2ccnc(-c3nnc(C)n3Cc3ccccc3)c2)ccn1	–
O=C(C(c1ccccc1)c1ccccc1)N(C1CCCCC1)C1CCCCC1	–
CCn1nc(C)cc1C(=O)NCc1cccnc1Oc1ccccc1C	–
O=C(c1ccccc1F)N1CCCC2(C1)C(=NC1CCCC1)NC(=O)N2c1cc(F)cc(F)c1 (configuration not stated)	–
Cc1nc2ccc(Cl)cc2cc1C(=O)N(C)CC1COc2ccccc2O1 (configuration not stated)	–
O=C(NCc1ccccn1)C1CN(S(=O)(=O)c2cccnc2)CC12CCCCC2 (configuration not stated)	–
CN(CCc1ccccn1)c1ccc(-c2nc(COc3ccccc3)no2)cn1	28.2µM
SMILES	KDM5B inh
Cc1noc(-c2cn(C3CCCN(C(=O)c4cccc(F)c4)C3)nn2)n1 (configuration not stated)	–
COc1ccccc1NC(=O)c1cc(-c2cccnc2)nc2ccccc12	–
CSC1=N/C(=C\c2ccc3ccccc3c2)C(=O)S1	–
COc1ccccc1CNC(=O)CCc1ncc(-c2ccccc2F)o1	–
COCc1cc(=O)n(CC(=O)Nc2cccc(F)c2)c(N2CCOCC2)n1	–
CCC(CC)NC(=O)Nc1ccc(C)cc1Br	–
Cn1cnc2cc(-c3ccc(F)cc3)cc(C(=O)NCc3cccnc3)c21	32µM
NC(=O)NNC(=S)Nc1ccccc1	–
O=C(N[C@H]1CCN2C(=O)c3cc(/C=C/c4ccccc4)ccc3NC(=O)[C@H]12)C1CCCC1	32µM
COc1ccc(-n2c(SCC(=O)Nc3ccc(C(N)=O)cc3)nc3ccccc3c2=O)cc1	–
Cn1c(CNC(=O)C2(Cc3ccccc3)CCCCC(=O)N2)nc2ccccc21 (configuration not stated)	18µM
Cc1cc(N2CCC3(CCC(=O)N(CC4CCCO4)C3)CC2)nc(N)n1 (configuration not stated)	–
NC(=O)Cn1ccc2cc(OCC3CCN(C(=O)CC4CC4)CC3)cnc21	35µM
CC(=O)c1ccc(NC(=O)C(C)Sc2ccccc2C(=O)NCC(=O)C(C)(C)C)cc1 (configuration not stated)	–
CN(C)CCN(C)C(=O)c1cc(-c2ccccc2F)cc2c1OCCN2Cc1cccnc1	–
O=C(NC1CCN(c2cnn(Cc3ccccc3)c(=O)c2)CC1)C1CCC1	–
Cn1nnnc1SCC(=O)N1N=C(c2cc3ccccc3o2)CC1c1ccco1 (configuration not stated)	–
CCNC(=O)NC(=O)CN(C)Cc1ccccc1	–
COc1ccc(S(=O)(=O)N2CCC(C(=O)NCc3cccnc3)CC2)cc1Cl	–
CCc1ccc(Nc2ncncc2-c2nc(-c3ccccc3)no2)cc1	–
O=C(c1ccc2cc[nH]c2c1)N1CCC(C(=O)N2CCCCC2)CC1	–
CSc1ccc(C)c(C(=O)NC2CCCCC2)c1	–
O=C(CCc1c[nH]c2ccccc12)NCc1ccc(Cl)cc1Cl	–
Cc1nc2ccc(NC(=O)C3CCCC3)cc2s1	–
CCCN1CCN(C(=O)[C@H]2CCC[C@H]2NC(=O)c2ccc(OC)nc2)CC1	–
SMILES	KDM5B inh
Cc1nn2c(c1-c1ccccc1C(C)C)N(C(=O)Cc1ccc(O)cc1)CCC2	–
CN(c1cc(=O)c2ccnc(Nc3ccc(F)c(Cl)c3)c2o1)C1CCOCC1	28µM
CC(C)c1ccccc1NC(=O)Cn1ccn2nc3c(c2c1=O)CCCCC3	–
COc1ccc(Cc2nc3nccc(-c4ccc(F)cc4)n3n2)cc1	–
O=C(NCCc1ccc(Cl)cc1)c1nc(-c2ccc(Cl)cc2)c2ccccn12	25µM
CC(=O)c1ccc(NC(=O)CCc2ncc(-c3ccc(C)cc3)o2)cc1	–
CC(=O)Nc1cccc(NC(=O)CC(C)c2ccccc2)c1 (configuration not stated)	–
COc1cccc(N2CCN(C(=O)c3cn(-c4ccccc4)nc3-c3cccnc3)CC2)c1	–
COCCOC1CCN(C(=O)Cc2c(C)noc2C)CC1	–
COc1cccc(CN2CCNc3cc(Nc4cccnc4)ncc3C2)c1	–
Cc1ccc(C(=O)OCCCN(C)C)cc1	–
COc1ccc(OCCN(C)C(=O)c2cccc3c(=O)c(C)c(-c4ccccc4)oc23)cc1	–
COc1ccc(CC(=O)N2CCC(n3nccc3NC(=O)C3CC3)CC2)cc1	–
CCCN(C)c1nccnc1OC1CCN(C(=O)c2ccoc2)C1 (configuration not stated)	–
O=C(C1CCCO1)N1CCc2c(n(Cc3cccnc3)n(CCc3ccccc3)c2=O)C1 (configuration not stated)	–
COCc1cn2c(=O)n(C)cc(-c3ccnc(OC)c3)c2n1	32µM
NC(=O)N1CCCC(C(=O)NCCc2noc(-c3ccccc3)n2)C1 (configuration not stated)	–
CC(=O)NC(C(=O)N1CCC(c2nc3ccccc3s2)CC1)C(C)C (configuration not stated)	–
CC(NC(=O)CCc1ncc(-c2ccc(Cl)cc2)o1)c1ccc2c(c1)NC(=O)CO2 (configuration not stated)	–
Cc1nn2c(c1-c1ccccc1-c1ccccc1)N(Cc1ccc(O)cc1)CCC2	28.2µM
CC(C)c1ccc(CNC(=O)c2noc(-c3ccc4c(c3)OCO4)n2)cc1	25µM
Cc1nc(C)c(C(=O)N2CCC(N3C[C@H](O)C[C@H]3C(=O)NC3CCCCC3)CC2)s1	–
Cn1c(C(=O)Nc2ccccc2)c(Cl)c2ccccc21	–
CCc1nc2c(c(-c3ccc(Cl)cc3)n1)CCN(Cc1cccnc1)CC2	–

Bioassay records deposited in PubChem by National Center for Advancing Translational Sciences (NCATS).
